Screens (PubChem)
Only some compounds are listed: those with a hit (about 8.7% of all), similar ones and a draw of the others.
G9a block: qHTS Assay for Inhibitors of Histone Lysine Methyltransferase G9a. G9a H3K9 monomethylation, AlphaScreen, 2 h. Potency, µM (doses to about 102 µM), for the others: top-dose activity, negative = inhibition, actives largely listed as inhibitors. 350,000 tested, 8.8% active; further: on the % scale 0 is the no-effect control and ±100 the full control effect; nearly all actives have a fitted effect of over 75% in size
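Step 1: enzyme (final 20 nM) with compound, 15 min RT. Step 2: substrate peptide 500 nM and SAM 20 uM, 2 h RT. Step 3: anti-H3K9me1 antibody and AlphaScreen beads, 10 min, then plate read.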
HP1b chromo inh: HTS for Inhibitors of HP1-beta Chromodomain Interactions with Methylated Histone Tails; Chromobox protein homolog 1 (Homo sapiens), P83916; AlphaScreen HP1-beta / biotin-H3K9me3 peptide binding; Potency, µM (series often up to 114 µM), without a hit: at the highest dose activity change, negative = inhibition, usual class: inhibitors; 390,000 tested, 0.56% active; further: nearly all actives have a fitted effect of over 70% in size
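Compound inhibition of the preformed complex between 50 nM HP1-beta and 50 nM biotinylated H3K9me3 peptide was read by AlphaScreen. Buffer was PBS pH 7.4 with 0.01% Tween-20. Incubations ran 30 min at room temperature, with 10 ug/mL donor/acceptor beads.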
JMJD2A Tudor: qHTS Assay for Inhibitors of JMJD2A-Tudor Domain. Lysine-specific demethylase 4A (Homo sapiens), O75164. AlphaScreen JMJD2A-Tudor / H3K4me3 peptide binding. Potency, µM (highest dose often 114 µM), inactives show top-dose activity change, negative = inhibition, hits mostly inhibitors. 390,000 tested, 4.4% active; further: on the % scale 0 is the no-effect control and ±100 the full control effect; nearly all actives have a fitted effect of over 50% in size
BAZ2B block: qHTS Assay for Inhibitors of BAZ2B | Bromodomain adjacent to zinc finger domain protein 2B (Homo sapiens), Q9UIF8 | AlphaScreen BAZ2B-H3K14Ac peptide displacement | Potency, µM (doses to about 114 µM), for inactives: at the top dose activity change, negative = inhibition, most hits filed as inhibitors | 360,000 tested, 4.4% active | AID 504333, 2011; further: on the % scale 0 is the no-effect control and ±100 the full control effect; nearly all actives have a fitted effect of over 60% in size
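Multi-concentration screen (max 110 uM) measuring displacement of acetylated histone H3 peptide from BAZ2B by AlphaScreen, using 50 nM protein, 50 nM peptide and 10 ug/mL streptavidin donor plus Ni-chelate acceptor beads.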
12-LOX inh: Primary qHTS assay for inhibitors of human arachidonate 12S-lipoxygenase (ALOX12): Round 2; Polyunsaturated fatty acid lipoxygenase ALOX12 (Homo sapiens), P18054; purified 12hLO, xylenol orange hydroperoxide absorbance; Potency, µM (series often up to 108 µM), for the others: top-dose activity change, negative = inhibition, actives largely listed as inhibitors; 580,000 tested, 1.1% active; further: on the % scale 0 is the no-effect control and ±100 the full control effect
Target sequence (P18054 whole entry, looked up): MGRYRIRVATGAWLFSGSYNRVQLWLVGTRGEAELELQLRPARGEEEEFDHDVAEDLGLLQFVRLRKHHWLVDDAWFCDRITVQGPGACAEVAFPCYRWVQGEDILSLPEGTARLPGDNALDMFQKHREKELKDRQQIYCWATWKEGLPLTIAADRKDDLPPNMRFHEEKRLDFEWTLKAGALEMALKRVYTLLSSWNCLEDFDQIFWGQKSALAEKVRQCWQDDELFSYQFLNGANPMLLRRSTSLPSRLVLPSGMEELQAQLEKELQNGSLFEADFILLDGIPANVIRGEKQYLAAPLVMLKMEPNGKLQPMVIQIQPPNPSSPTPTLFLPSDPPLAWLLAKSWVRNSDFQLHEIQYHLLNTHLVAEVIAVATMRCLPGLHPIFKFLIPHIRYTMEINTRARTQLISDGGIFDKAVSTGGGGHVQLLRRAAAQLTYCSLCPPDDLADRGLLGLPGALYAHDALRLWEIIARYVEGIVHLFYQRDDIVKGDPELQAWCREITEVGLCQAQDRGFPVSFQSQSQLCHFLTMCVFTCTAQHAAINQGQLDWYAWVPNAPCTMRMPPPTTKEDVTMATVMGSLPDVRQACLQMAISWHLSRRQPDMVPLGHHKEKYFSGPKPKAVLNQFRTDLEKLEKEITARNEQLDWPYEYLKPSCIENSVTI
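Purified human 12hLO at 150 nM in 25 mM Hepes, 0.01% Triton X-100, pH 7.0, preincubated 15 min at room temperature with compound. Reaction started with 40 uM arachidonic acid, 30 min at room temperature. Hydroperoxide measured by Fe-xylenol orange, 573/405 nm absorbance ratio.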
Sfp PPTase inh: qHTS Assay for Inhibitors of Bacillus subtilis Sfp phosphopantetheinyl transferase (PPTase); Biochemical Sfp PPTase activity, qHTS; Potency, µM, for inactives: largest response in the series, negative = inhibition, actives largely listed as inhibitors; 310,000 tested, 3.5% active; AID 1490, 2009;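 further: the enzyme is Sfp with the accession as filed and its product quenches rhodamine fluorescence; 0% = enzyme reaction without inhibitor and -100% = no enzyme wells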
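Reaction rates are the 30-min fluorescence difference (ex 525, em 598 nm) in wells containing 15 nM Sfp, 5 uM rhodamine-CoA and 12.5 uM BHQ-2-YbbR at pH 7.6 with 10 mM MgCl2.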
An asterisk follows results filed as active; ? = inconclusive; / = not tested or not shown; ! = not confirmed by another sample; [ ] = another dose, or the depositor's remark. The call rests on the fitted dose curve; in most records, active means well fitted curve in the direction sought with a large enough effect; inconclusive means small, poorly fitted or top-dose-only effect, or another doubt; inactive means no such curve, though single readings can be large; an effect the other way counts as inactive or inconclusive. Potency means the concentration at half of the fitted maximal effect.

SMILES | G9a block | HP1b chromo inh | JMJD2A Tudor | BAZ2B block | 12-LOX inh | Sfp PPTase inh
COc1ccc(CCC(=O)N(C)CC(=O)Nc2ccc(N3CCOCC3)cc2)cc1 | 25%[59 µM] | 7% | -13% | -19% | -14% | 27%
CC1(C)Cc2c(C#N)c(SCC(=O)c3ccccc3)nc(N3CCOCC3)c2CO1 | 22µM* | -7% | 63µM* | -31% | ? | 14µM*
COCCCC/C(=N\OCCN)c1ccc(C(F)(F)F)cc1 | 66%[59 µM] | 92% | -9% | -2% | 0% | 56µM*!
CC[N+](C)(CC)CC(O)COCC1COc2ccccc2O1 (centres undefined) | 6.3µM* | 0% | -23% | 5% | ? | 11%
O=[N+]([O-])c1ccc(C=Nc2cccc3ccccc23)s1 | 10µM* | 13µM* | 40µM* | 16µM* | / | -2%
Cn1c(N)c(C(=O)N/N=C/c2ccccc2)sc1=S | / | 14% | -10% | 1% | ? | 1%
COC(=O)c1ccc(C(C2C(=O)CC(C)(C)CC2=O)C2C(=O)CC(C)(C)CC2=O)cc1 | ? | 54% | -7% | -12% | 24% | 5%
CC(C)NC(=O)CC1Nc2c3ccccc3nc(=S)n2C1=O (centres undefined) | 17%[2.33 µM] | 54% | -2% | -1% | 0% | ?
COc1ccc(C(=O)N2CCC3(CC2)N(C)C(=O)CS3(=O)=O)c(C)c1 | / | / | / | / | 21% | /
Cc1c(C)n(-c2ccc(Cl)cc2)c2ncn(CC(=O)NC(C)c3ccccc3)c(=O)c12 (centres undefined) | / | / | / | / | 25µM* | /
CC[C@H](NC(=O)[C@@H](Cc1ccccc1)NC(=O)[C@H]1O[C@@H](n2ccc(=O)[nH]c2=O)[C@H](O)[C@@H]1O)c1ccccc1 | / | / | / | / | -12% | /
O=C(O)CNS(=O)(=O)c1ccc(C(=O)/C=C/c2ccc(Cl)cc2)cc1 | / | / | / | / | -13% | /
O=C(Nc1cccc(S(=O)(=O)N2CCCCC2)c1)c1ccc2ncsc2c1 | ? | 7% | 28µM* | 56µM* | ? | 5%
Cc1cc(Nc2ccccc2F)n2ncnc2n1 | 50µM* | 50% | -13% | 6% | ? | 11%
N#Cc1cccc(OCC(=O)c2ccc3c(c2)OCCO3)c1 | / | / | / | / | 25% | /
CCCc1cc2c(=O)c(-c3nc4ccccc4s3)c(COCC(=O)O)oc2cc1O | 50µM* | 15% | ? | -24% | ? | -8%
O=C(Cn1nc(C(=O)O)c2ccccc2c1=O)NCC1CCCO1 (centres undefined) | 71µM* | 11% | -4% | 3% | -4% | 1%
CN1CCC2(CC1)CCN(Cc1ccc(OCC(O)CN3CCCCC3)cc1)C2 (centres undefined) | / | / | / | / | 45% | /
CC(c1ccc(O)cc1)(c1ccc(O)cc1)c1ccc(CCBr)cc1 | 79µM* | 4% | -33% | ? | ? | -3%
CC(=O)Nc1cccc(NC(=O)c2ccc3[nH]c(C)c(C)c3c2)c1 | -4% | ? | -32%[57.1 µM] | -25% | 3% | 21%
COc1ccc(N2CCN(S(=O)(=O)CCNC(=O)c3ccc(Br)o3)CC2)cc1 | 79µM* | 25% | -17% | -6% | 3% | 16%
CN1C(=O)c2cccn2CC1CNC(=O)NCCc1ccccc1 (centres undefined) | / | / | / | / | 23% | /
COc1ccc(-c2ccc3c(N)c(C(=O)c4ccc(OC)c(OC)c4)sc3n2)cc1 | 2.8µM* | 8% | ? | -26% | ? | -16%
O=C(NCc1ccccn1)C1CC(=O)N(C2CCCC2)C1 (centres undefined) | / | 22% | 79µM* | / | 4%[57.4 µM] | /
Cc1ccc(-c2csc(NC(=O)c3ccco3)n2)cc1C | / | 12% | -28% | 4% | -31% | -2%
SMILES | G9a block | HP1b chromo inh | JMJD2A Tudor | BAZ2B block | 12-LOX inh | Sfp PPTase inh
CC/C(=N\NC(=O)c1cc(C)oc1C)c1ccc(OC(F)F)cc1 | / | / | / | / | 14% | /
CCCCn1c(-c2ccc([N+](=O)[O-])cc2)n[nH]c1=S | ? | ? | 7.9µM* | -5% | ? | -8%
Cc1ccc2c(C)c(C(=O)Nc3ccc(S(=O)(=O)Nc4onc(C)c4C)cc3)oc2c1 | 71µM* | -12% | -32% | ? | -19% | 13%
CCN(CC)CCn1c2ccccc2c(=O)c2c(O)ccc(O)c21 | / | 40µM* | 45µM* | / | 25µM* | /
CC(C)C[C@@H](CNCC(=O)[C@H](Cc1ccccc1)NC(=O)c1[nH]cnc1C(=O)N[C@@H](C)CN)NC(=O)c1nc[nH]c1C(=O)N[C@@H](CC(=O)O)C(=O)O | / | 55% | ? | / | 17% | /
CC(C)N(C(=O)c1ccc(Br)cc1)C(C)C | / | / | / | / | -56% | /
CCOc1ccc(CC(=O)N2CCCN(C(=O)C3CC3)c3ccccc32)cc1 | / | / | / | / | 47% | /
CSCCC(NC(=O)c1cccc(S(=O)(=O)N2CCOCC2)c1)C(=O)Nc1cccc(C)c1 (centres undefined) | 10µM* | 20% | -2% | -4% | -10% | -17%
C=CC(=O)Nc1sc2c(c1C(N)=O)CCCC2 | -14%[2.33 µM] | 21% | -12% | 2% | -2% | /
COc1cccc(-c2nc(S(=O)(=O)c3ccc(C)cc3)c(N3CCCCC3)o2)c1 | ? | -17% | -21% | -35% | -1% | /
CC(=O)C1=C(O)C(=O)N(c2ccc(O)cc2)C1c1ccc(Cl)cc1 (centres undefined) | 71µM* | 11% | -25% | -19% | ? | 12%
CN1[C@@H](CCC(=O)N2CCN(c3ccccc3)CC2)CNC(=O)[C@@H]2[C@H]1CCN2Cc1cccc(Cl)c1 | / | / | / | / | 13% | /
CC(C)CN(C(=O)COC(=O)c1n[nH]c2ccccc12)C1CCS(=O)(=O)C1 (centres undefined) | / | / | / | / | -23% | /
O=C(NCc1cccnc1)c1cc2ccccc2oc1=O | 50µM* | -9% | -9% | -2% | 8% | -10%
CN1/C(=C/C2CC(=O)N(c3cccc4ccccc34)C2=O)C(C)(C)c2ccccc21 (centres undefined) | ? | 15% | -25% | ? | ? | 1%
Cc1ccc(C)c(N2CCN(C(=O)c3cc4n(n3)CC(c3ccc(Cl)cc3)OC4)CC2)c1 (centres undefined) | / | / | / | / | 3% | /
Cc1c(Cl)c([N+](=O)[O-])nn1CC(=O)N1CCc2ccccc2C1 | 26%[0.0925 µM] | 16% | -8% | -1% | 0% | -7%
Cc1ccc(Nc2nc(-c3ccccc3)c(CC(=O)O)s2)cc1 | 45µM* | -23% | 2%[11.4 µM] | -27% | ? | 0%
Cc1ncc(CO)c(/C=N/NC(=S)Nc2ccc(F)cc2)c1O | -152%[59 µM] | ? | 40µM* | 3.2µM* | 40µM* | -17%
COC(=O)C1(Cc2ccc(O)c(CC3OC3(C)C)c2)OC(=O)C(O)=C1c1ccc(O)cc1 (centres undefined) | ? | 1% | -33% | -35% | 2% | 79µM*
